Where “and” joins values, the source holds several entries; their conditions need not be identical. Equal values may be shown once. Among all 420,000 compounds or so, about 64,000 (15%) were called active. Roughly 27% stayed inconclusive and do not appear here. Not all results are given here. Values without a mark were called inactive. Calls follow the shape of the dose curve; as a rule, active = well fitted inhibition curve with a large enough effect; inconclusive = small, poorly fitted or top-dose-only effect; inactive = flat fitted curve, though single readings scatter.
Assay: qHTS for Inhibitors of human tyrosyl-DNA phosphodiesterase 1 (TDP1): qHTS in cells in absence of CPT; also: nearly all actives have a fitted effect of over 55% in size
Conditions: DT40 Tdp1-/- hTDP1 cells, no CPT, ATP luminescence, 48 h; activity change, negative = growth inhibition: at 46.2 µM (top of the series)
In short: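 Readout: luminescence from CellTiter-Glo after 30 min in the dark at RT. Cells: DT40 Tdp1-/- with stable hTDP1, 400/well. Exposure: compounds alone, ≥48 hr, 37 °C.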
% is scaled to controls: 0 for no effect and ±100 for the full control effect; potency is read from the fitted curve at half-maximal effect.

Row | SMILES | activity change, negative = growth inhibition [%] | Potency
1 | COc1ccc(Nc2ccc([N+](=O)[O-])cn2)cn1 | -0.0035 | –
2 | O=C(NCc1ccc(Cl)cc1)NCc1ccc(Cl)cc1 | -12 | –
3 | O=C1NC(CC(=O)N2CCC(n3c(C4CCC4)nc4cccnc43)CC2)c2ccccc21 (configuration not stated) | -1.68 | –
4 | Cc1cc(Br)ccc1NC(=O)c1cnc(N2CCN(c3ccccn3)CC2)c2ccccc12 | – | 13 µM (active)
5 | C[C@@H]1CN([C@H](C)CO)C(=O)CCCn2nncc2CO[C@@H]1CN(C)C(=O)OCc1ccccc1 | -13.2 | –
6 | Cc1ccc(SCCN2C(=O)NC(C)(C)C2=O)cc1 | -8.19 | –
7 | Cc1cc(C)nc(N/N=C/c2ccc([N+](=O)[O-])o2)n1 | – | 16.4 µM (active)
8 | CCOc1ccccc1N=C1NC(=O)CS1 | -4.09 | –
9 | Cc1ccc(OCC(=O)Nc2ccc(S(=O)(=O)Nc3ccccn3)cc2)cc1 | -17.3 | –
10 | COc1ccc(S(=O)(=O)N2CCOCC2)cc1C(=O)Nc1nc2ccccc2s1 | -18.8 | –
11 | Oc1ccc(CN2CCN(c3ncccn3)CC2)cc1 | 0.422 | –
12 | COCCN1C=C2C(=O)C(C)(OC(=O)C3CCCC3)C(=O)C=C2C=C1c1ccsc1 (configuration not stated) | -8.49 | –
13 | Cc1cccc(C(=O)N2CCC(c3nc4ccccc4s3)CC2)c1 | -23.4 | –
14 | COc1cc2c(cc1OC)CN(C(=O)c1cc(S(=O)(=O)N3CCCCC3)ccc1Cl)CC2 | – | 11.6 µM (active)
15 | COc1ccc(OC)c(NC(=O)c2cnn(-c3ccccc3Cl)c2NC(=O)c2ccco2)c1 | -17.9 | –
16 | Cc1ccc(C(=O)NC(=S)Nc2ccc3[nH]c(=O)[nH]c3c2)cc1C | 3.34 | –
17 | CCCCC(NS(=O)(=O)c1ccc(C)cc1)C(=O)Oc1ccc2c3c(c(=O)oc2c1)CCC3 (configuration not stated) | -29 | –
18 | CNC[C@@H]1Oc2c(NS(C)(=O)=O)cccc2C(=O)N([C@@H](C)CO)C[C@H]1C | -0.631 | –
19 | O=C(c1ccc2c(c1)N(Cc1ccc(F)cc1)C(=O)c1ccccc1S2(=O)=O)N1CCN(c2ccccn2)CC1 | – | 18.4 µM (active)
20 | COc1ccc(OC)c(CCNC(=O)CCn2ccc3cc(S(=O)(=O)N4CCCC4)ccc32)c1 | -2.31 | –
21 | Cc1ccc(C)c(NC2=NCC(=O)N2c2ccc3c(c2)OCCO3)c1 | -0.0277 | –
22 | CCCCCCSc1nsc(N)n1 | -28 | –
23 | CC(=O)Nc1ccc(NC(=O)CCN2C(=O)C3CC=CCC3C2=O)cc1 (configuration not stated) | 8.23 | –
24 | O=NN(CCCl)C(=O)NCCc1cccc[n+]1[O-] | -3.59 | –
25 | COc1cccc(-c2cccc(NC(=O)C3CCN(C4CCC4)CC3)c2)c1 | 3.26 | –
26 | CC(=O)N1CCN(S(=O)(=O)c2ccc(C)c([N+](=O)[O-])c2)C1C(C)C (configuration not stated) | -4.36 | –

Row | SMILES | activity change, negative = growth inhibition [%] | Potency
27 | CCOc1cc(/C=N/NC(=O)c2cccc(S(=O)(=O)N3CCOCC3)c2)ccc1OCC(=O)N(C)C | -4.34 | –
28 | O=C(Cn1nc(C(F)(F)F)c2c1CCC2)NCc1ccc(F)cc1 | -16.4 | –
29 | CCOc1cc(C(C(=O)NCC2CCCO2)N(C(=O)Cn2nnc3ccccc32)c2cccc(OC)c2)ccc1O (configuration not stated) | -7.52 | –
30 | COc1ccc(CNc2ncncc2-c2ccccc2OC)c(OC)c1 | -11.4 | –
31 | Cc1ccc(CN(CC(=O)NC2CCCCC2)C(=O)c2csnn2)cc1 | -12 | –
32 | CC(C)C1C2=C(CC(C)(C)CC2=O)ON1c1ccccc1 (configuration not stated) | – | 11.2 µM (active)
33 | Cc1nc2nc(COc3ccccc3)[nH]n2c(=O)c1C | -18.5 | –
34 | COc1cc(C)c(C)cc1S(=O)(=O)N1CCCc2ccccc21 | – | 16.4 µM (active)
35 | CCCc1nn2c(=O)cc(CSCC(=O)Nc3cccc(C)c3)nc2s1 | 18.6 | –
36 | CC(C)OC(=O)CN1C(=O)C(=O)c2ccccc21 | – | 13 µM (active)
37 | CCOC(=O)CC1(NC(=O)c2cc(COc3cncc(Cl)c3)on2)CCCCC1 | – | 20.6 µM (active)
38 | COc1cc(/C=C2/SC(=S)N(Cc3ccccc3)C2=O)cc(OC)c1O | -27.9 | –
39 | O=C(CSCc1ccc(Cl)cc1)N1CCCCC1 | – | 16.4 µM (active)
40 | CC(=O)c1cnn(-c2cc(Oc3ccc(F)cc3)ncn2)c1C | -13.4 | –
41 | Cc1ccc(C)c(Cn2c(CCCNC(=O)C3CCCCC3)nc3ccccc32)c1 | – | 16.4 µM (active)
42 | O=[N+]([O-])c1ccc(/C=C/c2ccc3cccnc3c2)cc1 | – | 10 µM (active)
43 | Cc1cc2nc(SCCN3CCOCC3)[nH]c2cc1C | -12.7 | –
44 | CCc1cc(-c2nnn(CCC3COCCO3)c2CC)ccc1-c1cn(Cc2ccc3ccccc3c2)nn1 (configuration not stated) | – | 5.8 µM (active)
45 | COc1ccc(C(=O)Oc2cc(/C=N/NS(=O)(=O)c3ccc(C)cc3)ccc2OC)cc1 | -6.69 | –
46 | O=C(CC1Sc2ccccc2NC1=O)NNc1ccc(Cl)c(Cl)c1 (configuration not stated) | – | 11.6 µM (active)
47 | Cc1ccc2c(NC(=O)C3CC3)cccc2n1 | 6.95 | –
48 | COCCCNC(=O)C1CC(=O)N(CCc2ccccc2)C1 (configuration not stated) | -0.222 | –
49 | CCOC(=O)N1CCN(C(=O)CN(c2ccc(C)c(C)c2)S(=O)(=O)c2ccccc2)CC1 | -12.8 | –
50 | CCCCN(C)CCC(=O)Nc1ccc(Cl)cc1 | -18 | –
51 | CC1=C(C(N)=O)C(c2ccc(Br)cc2)n2ncnc2N1 (configuration not stated) | -12.6 | –
52 | Cc1ccccc1NC(=O)C(C)OC(=O)CCC(=O)N(CC(C)C)c1c(N)n(CC(C)C)c(=O)[nH]c1=O (configuration not stated) | -7.3 | –

Row | SMILES | activity change, negative = growth inhibition [%] | Potency
53 | COc1ccc(CNc2nc(-c3ccc(Cl)cc3)cc(C(F)(F)F)n2)cc1 | – | 18.4 µM (active)
54 | COc1ccc(-c2nc(Cn3c(=O)cc(C)c4c(C)nn(-c5ccccc5)c43)c(C)o2)cc1OC | 5.82 | –
55 | COc1cc(OC)c(NS(=O)(=O)c2cn(C)cn2)cc1Cl | 8.31 | –
56 | COc1ccc(C(C)=O)cc1CSc1nc2nc(C)cc(C)n2n1 | – | inactive
57 | O=C(Nc1ccccc1)c1ccco1 | 13.4 | –
58 | O=C(NC(=O)c1ccccc1)NC(=O)c1ccccc1 | -20.8 | –
59 | COc1cc(/C=N\NC(=O)CNC(=O)c2cccc([N+](=O)[O-])c2)ccc1O | -0.0452 | –
60 | CCOC(=O)c1c(NC(=O)c2cc(CC)on2)sc(C(C)=O)c1C | 4.96 | –
61 | COc1ccc(CN(C(=O)CSc2nnc(-c3ccc(OC)c(OC)c3)o2)c2ccc(F)cc2)cc1 | – | 23.1 µM (active)
62 | O=C(O)C(F)(F)C(NCc1ccccc1)c1ccccc1 (configuration not stated) | -5.89 | –
63 | Cc1c(Cl)c([N+](=O)[O-])nn1CCCC(=O)NC(C)c1ccccc1 (configuration not stated) | -5.76 | –
64 | O=C(O)CSCC(=O)Nc1ccc(C(F)(F)F)cc1 | 13.2 | –
65 | CSc1nsc(SC)c1NC(=O)OC1CCCCC1 | -24.9 | –
66 | C=C(C)c1cccc(C(C)(C)NC(=O)NCCN(CC)CC)c1 | 0.602 | –
67 | CCN(CC)S(=O)(=O)c1ccc(OC)c(NC(=O)CCc2c(C)noc2C)c1 | 12.1 | –
68 | O=C(c1cccc([N+](=O)[O-])c1)N1CCN(Cc2ccccc2)CC1 | 6.66 | –
69 | O=C(O)c1ccc(OCC2CCCO2)cc1 (configuration not stated) | 7.34 | –
70 | CCOc1ccccc1NC(=O)Cn1c(=O)n(Cc2ccccc2)c(=O)c2c(C)c(C(=O)N(C)C)sc21 | 1.44 | –
71 | COc1ccc(CCNS(=O)(=O)c2cn(C)nc2C)cc1 | 21.6 | –
72 | CCc1c(Nc2ccccc2C)nc(N)[nH]c1=O | -8.5 | –
73 | CCC(C)(C)NC(=O)C(c1ccccn1)N(C(=O)c1csnn1)c1ccccc1 (configuration not stated) | -21.4 | –
74 | Cc1ccc2nc(-c3ccc(C)c(NC(=O)Cc4ccccc4)c3)oc2c1 | -6.56 | –
75 | CCCN(C(=O)CSc1nnnn1C)c1c(N)n(Cc2ccccc2)c(=O)[nH]c1=O | -8.42 | –
76 | COc1ccccc1-c1nnc(-c2ccc(F)cc2)o1 | -26.4 | –
77 | CC(=O)NC(=S)Nc1ccc(NC(=S)NC(=O)c2ccc([N+](=O)[O-])cc2)cc1 | -11 | –
78 | COc1ccccc1CN1CCCC(N2CCN(c3ccc(F)cc3)CC2)C1 (configuration not stated) | -13 | –

Row | SMILES | activity change, negative = growth inhibition [%] | Potency
79 | O=C(COC(=O)CSc1nnc(-c2ccc(Cl)cc2)o1)Nc1cc(Cl)cc(Cl)c1 | -9.27 | –
80 | CN1c2ccc(C=O)c3c(C=O)ccc(c23)N(C)C1(C)C | – | 7.31 µM (active)
81 | CCCCNS(=O)(=O)c1ccc(S(=O)(=O)n2cnc3ccccc32)cc1 | 2.54 | –
82 | CSc1ccccc1OCc1cc(C(=O)N(C)CCc2c(C)n[nH]c2C)no1 | -25.5 | –
83 | CSc1ccc(CN(C)CC(=O)NCc2ccc(F)cc2)cc1 | -14.6 | –
84 | O=C(NCc1cn2ccsc2n1)Nc1ccc(Cl)cc1 | -20.7 | –
85 | CCCCn1nnnc1C1(C)CCC(=O)N1Cc1ccc(OC)c(OC)c1 (configuration not stated) | – | inactive
86 | Oc1cc2c(cc1O)CN(C(=S)NCCc1ccc(Cl)cc1)CCC2 | – | 8.91 µM (active)
87 | O=C(COc1ccc([N+](=O)[O-])cc1Cl)Nc1ccc2[nH]c(=O)[nH]c2c1 | -25.9 | –
88 | COc1ccc(-c2ccc(CN3C(CC(C)C)C(=O)N(Cc4cn(CC5CCCCC5)nn4)CCS3(=O)=O)cc2)cn1 (configuration not stated) | – | 18.4 µM (active)
89 | C=CCNC(=S)NNC(=O)c1cc(Cl)ccc1OC | 3.87 | –
90 | CC1CCCN(CC(O)COc2ccc3c(c2)OCO3)C1 (configuration not stated) | -0.973 | –
91 | CC(=O)N1CCCc2cc(S(=O)(=O)N3CCCC(C(=O)N4CCN(c5cccc(Cl)c5)CC4)C3)ccc21 (configuration not stated) | – | 2.59 µM (active) and 8.2 µM (active)
92 | COC(=O)C1(C)NC(c2ccccc2OC)C2C(=O)N(c3ccccc3)C(=O)C21 (configuration not stated) | 9.08 | –
93 | COc1ccc(CCNc2cc(C)nc3c(-c4ccc(Cl)cc4)c(C)nn23)cc1OC | – | 18.4 µM (active)
94 | CC(C)CC(NS(=O)(=O)c1ccc2c(c1)oc(=O)n2C)C(=O)NCc1ccccc1Cl (configuration not stated) | -11.8 | –
95 | COc1cc(C(=O)Nc2ccc(OCc3cc(=O)n4ccc(C)cc4n3)cc2)cc(OC)c1OC | -9.6 | –
96 | CCCCOc1ccc(C(=O)NN2CCN(C)CC2)cc1 | 0.162 | –
97 | O=C(COC(=O)c1ccc(S(=O)(=O)N2CCCCCC2)cc1)Nc1ccccc1C(F)(F)F | 1.22 | –
98 | CCC(=O)c1ccc(OCC(O)CN2C(=O)NC(C)(C)C2=O)cc1 (configuration not stated) | 5.76 | –
99 | NC(=O)COc1ccc(NC(=O)c2ccccc2-c2ccccc2)cc1 | 6.23 | –
100 | COc1ccc(NC(=O)N2CC3(CCN(C(=O)c4cccn4C)CC3)C2)cc1 | -17.9 | –
101 | CN(CCc1ccccn1)C(=O)CCC1CCCN(Cc2ccccc2OC(F)F)C1 (configuration not stated) | -10.5 | –
102 | C=CCOCCN(C)C1=NS(=O)(=O)c2ccccc21 | -11.1 | –
